Laboratory results taken from PubChem BioAssay (NCI).
The panel holds about 83,000 compounds, 20% with a hit somewhere; the sample as a whole holds those more often.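 Interpretation: 100, growth as untreated; towards 0, rising growth inhibition; 0, no net growth; 0 to -100, cell death. Compounds scoring below 10 were considered active.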 Unmarked numbers belong to inactive results. Active and inactive are the calls of the source.

What follows are molecules tested on HL-60(TB) leukemia (assay: NCI-60 one-dose screen, 48 h (100 = growth as untreated, 0 = no growth, -100 = all killed)). Conditions: 10 µM unless noted.

Row | Structure (SMILES) | growth
1 | COCCOC(C)C(/C=N/NC(N)=S)=N/NC(N)=S (stereo not given) | 81.6%
2 | COc1ccc(-c2nn(-c3cccc(NC(=O)c4ccc5c(c4)OCCO5)c3)cc2-c2ccncc2)cc1Cl | -2.93% (active)
3 | CC1(C)N=C(N)N=C(N)N1c1ccc(CCCCc2ccccc2)c(Cl)c1 | -25.5% (active)
4 | COc1cc2cc(CN3CCN(c4nccc(-c5ccc6ccccc6c5)n4)CC3)c(=O)[nH]c2cc1OC | 9.75% (active)
5 | Cc1ccc(=O)n(-c2ccc(Br)cc2F)c1 | 106%
6 | O=C1CC2C=CCN2C=C1NC(=O)C1CCCCC1 (stereo not given) | 101%
7 | O=C(N/N=C/c1ccccc1Cl)c1ccccc1Nc1ccnc(C(F)(F)F)c1 | -20.1% (active)
8 | O=C1/C(=C\c2ccc(Br)o2)SC(=S)N1CCc1ccc(O)cc1 | 42.2%
9 | O=C(Cc1nc2cc(Cl)c(Cl)cc2nc1CC(=O)c1cccnc1)c1cccnc1 | 39.6%
10 | O=C1ON=[N+](c2ccc(Cc3ccc([N+]4=NOC(=O)C4CN4CCOCC4)cc3)cc2)C1CN1CCOCC1 (stereo not given) | 86.4%
11 | N=C(N)c1ccc(-c2ccc(-c3ccc(Cl)cn3)s2)cc1 | -45.8% (active)
12 | O=C1Nc2ccccc2SC1C1SC(=S)N(Cc2ccccc2)C1=O (stereo not given) | 0.669% (active)
13 | COc1cc(-c2nn(-c3ccc(C(=O)O)cc3)cc2C(=O)O)ccc1O | 46.1%
14 | C(=N\Nc1nnc2n1N=C(c1ccccc1)CS2)/c1ccc(OCc2ccccc2)cc1 | 97.6%
15 | Cc1cc(O)cc(O)c1N=NC1=NCCS1 | 105%
16 | O=c1oc2c(cnc3ccccc32)cc1-c1cccs1 | 98.2%
17 | CC1(C)NCCC[C@]2(C)[C@H]3C=CC4=C5C[C@](C)(CO)CC[C@]5(C)CC[C@@]4(C)[C@]3(C)CC[C@@H]12 | -52.8% [100 µM] (active)
18 | CC(=O)C1=C(O)C=C2Oc3c(C(=O)/C=C/c4cc(Cl)cc(Cl)c4)c(O)c(C)c(O)c3[C@]2(C)C1=O | -34.8% (active)
19 | CCCOC(=O)C(O)c1ccccc1 (stereo not given) | 113%
20 | CNC(=O)c1c(I)c(NC(C)=O)c(I)c(C(=O)O)c1I | 122%

Row | Structure (SMILES) | growth
21 | O=C1CN(CO)C(=O)CN1CO | 107%
22 | CN1CCN(c2cnc(C(=O)Nc3cc(F)cc4cccnc34)cn2)CC1 | 6.72% (active)
23 | CC(=O)OCCOc1cc(Cl)c(Cl)cc1Cl | 77.3%
24 | CC(C)(C)n1cc(-c2ccnc(NCCNS(=O)(=O)c3ccc(Cl)cc3)c2)c(-c2cccc(O)c2)n1 | 39.4%
25 | COc1cnc2c(c1)C(=O)c1c-2n(CCCNC2=NCCS2)c(=O)c2cc([N+](=O)[O-])ccc12 | -58.7% (active)
26 | CCN(CC)CCCNCCCNc1cc(OC)cc2cccnc12 | -3.42% (active)
27 | COC(=O)c1cccnc1 | 102%
28 | CC(=O)N1N=C(c2ccc(Nc3nc(Nc4ccc(F)cc4)nc(Nc4ccc(F)cc4)n3)cc2)CC1c1ccccc1 (stereo not given) | 83%
29 | CC(C)(c1ccc(OCC(O)CNCc2ccco2)cc1)c1ccc(OCC(O)CNCc2ccco2)cc1 (stereo not given) | 63.9%
30 | FCc1nc2nc(Cl)c(Cl)nc2[nH]1 | 102%
31 | CCN(CC)CC(O)c1cc(-c2ccc(Cl)cc2)nc2cc(Cl)ccc12 (stereo not given) | 17.9%
32 | COc1ccc(C(=O)C(CN(C)C)c2ccccc2)cc1 (stereo not given) | 3.71% (active)
33 | CC1=C(C(=O)Nc2ccccc2)C(c2ccc3c(c2)OCCO3)NC(=O)N1 (stereo not given) | 106%
34 | COc1cc(-c2csc(NC(=O)c3cc(C(F)(F)F)cc(C(F)(F)F)c3)n2)cc(OC)c1OC | 29.6%
35 | CCC(=O)Oc1ccc2c(c1)CC[C@@H]1[C@@H]2CC[C@]2(C)C[C@H](OC(=O)CC)C[C@@H]12 | 30.8%
36 | C=CCN1C=CC(=O)[C@H](O[Si](C)(C)C(C)(C)C)[C@@H]1/C=C/c1ccccc1 | -33.3% [100 µM] (active)
37 | O=C1C(=O)c2cc([N+](=O)[O-])ccc2-c2ccccc21 | -30% (active)
38 | O=C(NCc1ccccc1O)c1cccc2ccccc12 | 66.7%
39 | COc1ccccc1NC(=O)C1CC(c2ccc(F)cc2)=NO1 (stereo not given) | 103%
40 | COc1ccc(/C(=C/c2ccc3ccccc3c2)c2nn[nH]n2)cc1OC | -1.21% (active)
